# Methyltransferases: Primary Screen for Target Class Profiling of Small Molecule Inhibitors of Methyltransferases; purified enzyme, MTase-Glo SAH luminescence; active compounds read low; calls only at 40 µM; 3.9% of 25,000 active; call rule not given here
#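 Each enzyme was reacted with SAM and its substrate, with compounds tested once at 40 uM; SAH formed was read by MTase-Glo luminescence.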
# * hit, by the source's call; i = inactive; + = active, no number; ! = not confirmed by another sample. The entries come from a sample that favours hits as a whole. On the % scale 0 is the no-effect control and ±100 the full control effect.
SMILES,Methyltransferases
O=C(O)Cc1ccc(O)c(O)c1,+
CC(=O)NC(Cc1ccccc1)C(=O)NC(C(=O)O)C(C)C (configuration not stated),i
OC[C@H]1O[C@@H](OCCc2ccc(O)cc2)[C@H](O)[C@@H](O)[C@@H]1O,i
Cc1cnc(-c2cccnc2)n1C1CCCN(CC2CCCCC2)C1 (configuration not stated),i
CCOc1ccc(C(=O)Cn2nc3n(C(C)C)c(=O)c4ccc(C(=O)NC5CCCC5)cc4n3c2=O)cc1,i
O=S(=O)(NCCn1c(-c2ccccc2)nc2ccccc21)c1ccc(F)c(F)c1,i
CSc1ccc(CN2C(=O)c3ccc(-c4ccco4)n3CC2(C)C(=O)NC2CCCCCC2)cc1 (configuration not stated),i
CN1CCN(S(=O)(=O)c2ccc(-c3cnc(N)c(C(=O)Nc4cccnc4)n3)cc2)CC1,i
C=Cc1cc2oc(-c3ccc(O)c(F)c3)nc2cc1O,+
Cc1cc2c(cc3n2CC(C)(C(=O)NC2CCCCCCC2)N(CCCN2CCCCC2)C3=O)o1 (configuration not stated),i
N#Cc1cnc2c(Cl)cc(NCc3cn(CCN4CCCCCC4)nn3)cc2c1Nc1ccc(F)c(Cl)c1,+
CCn1cc(CN2CCN(C(=O)CCc3ccccc3)CC2)ccc1=O,i
C[C@H](Nc1cc2c(-c3ccc4c(c3)OCO4)noc2cn1)c1ccccc1,+
COc1cc(C2Oc3c(O)cc(CCCO)cc3C2CO)ccc1O[C@H]1O[C@H](C)[C@@H](O)[C@H](O)[C@@H]1O (some centres not stated),i
NC(=O)c1ccccc1,i
CC(=O)Nc1ccc(C(=O)NCc2nn(Cc3ccccc3)c3ccccc23)cc1,i
CC(=O)O[C@H]1[C@H](OC(=O)C(C)C)[C@]2(C)OC3(CC[C@]2(C)[C@H]2CCC[C@]4(CO4)[C@]12C)COC(=O)C3 (some centres not stated),i
CCCn1c(=O)c2ccc(C(=O)NC(C)C)cc2n2c(=O)n(CC(=O)Nc3ccccc3C)nc12,i
O=C(COCC(=O)N1CCN(C(c2ccccc2)c2ccccc2)CC1)Nc1ccc(Cl)cc1C(=O)O,+
COc1cccc(CNC(=O)Cn2nc3n(CCC(C)C)c(=O)c4ccccc4n3c2=O)c1,i
CC(=O)O[C@@H]1[C@@H](O)[C@H](C)O[C@@H](O[C@H]2[C@@H]3C=CO[C@@H](O[C@@H]4O[C@H](CO)[C@@H](O)[C@H](O)[C@H]4O)[C@@H]3[C@@]3(CO)O[C@@H]23)[C@@H]1OC(=O)/C=C/c1ccccc1,i
CC(C)Cn1c(=O)c2ccc(C(=O)NC(C)C)cc2n2c(=O)n(Cc3ccc(F)cc3)nc12,i
C[C@@]1(C2CCCC2)Cc2cc(OCC(=O)O)c(Cl)c(Cl)c2C1=O,+
CCCNC(=O)NS(=O)(=O)c1ccc(Cl)cc1,i
COc1ccc2c(c1)C(CN1CCN(CC(=O)OC(C)(C)C)CC1)=CC(C)(C)O2,i
SMILES,Methyltransferases
CC(C)NC(=O)c1ccc2c(=O)n(C(C)C)c3nn(CC(=O)NCc4ccc(Cl)cc4)c(=O)n3c2c1,i
COCCN1C(=O)c2cc(-c3ccc(OC)cc3)nn2CC1(C)C(=O)NCc1ccccc1 (configuration not stated),i
CC(C)Cn1c(=O)c2ccccc2n2c(=O)n(CC(=O)c3ccc(F)cc3)nc12,i
CCCCN1C(=O)c2cc(C(=O)Nc3ccc(C)cc3C)nn2CC1(C)C(=O)NC1CCCC1 (configuration not stated),i
CCOc1ccc(N2C(=O)CSc3c(c4ccccc4n3C)C2C(=O)NCc2ccccc2OC)cc1 (configuration not stated),i
NCC(CNc1nc(Nc2cccc(NC(=O)N3CCCC3)c2)ncc1I)C(=O)c1cccs1 (configuration not stated),+
CC1(C)CCC[C@]2(C)C1CC=C(CO)[C@H]2CC/C(=C/CO)CO (some centres not stated),i
COc1cccc(NC(=O)CCc2nnc3n(Cc4ccc(Cl)cc4)c(=O)c4ccccc4n23)c1,i
CC1=CC(=O)C2C(C)(C)CCC[C@]2(C)[C@H]1CO (some centres not stated),i
COc1c2ccoc2cc2oc(CO[C@@H]3O[C@H](CO)[C@@H](O)[C@H](O)[C@H]3O)cc(=O)c12,i
O=C(O)C1(Cc2cccc(Nc3nccs3)n2)CCC(Oc2cccc(Cl)c2F)CC1 (configuration not stated),+!
COc1c2c(c(C)c3c1C(=O)OC3)OC1(C)CC(O)C34OC(OC)(OC3(C)C)C(O)CC4(C)C1C2 (configuration not stated),i
CC1(C(=O)NC2CCCCC2)Cn2c(nc3ccccc32)C(=O)N1Cc1ccco1 (configuration not stated),i
CC(=O)c1c(O)cc(O[C@@H]2O[C@H](CO)[C@@H](O)[C@H](O)[C@H]2O)cc1O,i
CNC(=O)CN1CCC(Oc2cc3c(Nc4cccc(Cl)c4F)ncnc3cc2OC)CC1,+
COc1ccccc1CNC(=O)c1ccc2c(=O)nc3c(-c4ccccc4F)n[nH]n3c2c1,i
COc1cccc(Cn2nc3n(Cc4ccc(C)cc4)c(=O)c4ccc(C(=O)NC(C)C)cc4n3c2=O)c1,i
COCC(=O)Nc1ccc(-c2noc([C@@H]3CCCN3Cc3ncc[nH]3)n2)cn1,i
COc1cc2c(Nc3ccc(Br)cc3F)ncnc2cc1OCC1CCN(C)CC1,+
CC(C)NC(=O)c1sc(=S)n2c1[nH]c(=O)c1ccc(C(=O)NC(C)CCc3ccccc3)cc12 (configuration not stated),i
CCOc1ccc(CN2C(=O)c3cc4sccc4n3CC2(C)C(=O)NC2CCCCCCC2)cc1 (configuration not stated),i
c1cc(NC2CCNCC2)nc(-c2cnc3ccccn23)c1,+
CCCN1C(=O)c2c(C(=O)NCCN3CCOCC3)ncn2CC1(C)C(=O)NCCC(C)C (configuration not stated),i
COC(=O)c1cc2n(n1)CC(C)(C(=O)NC1CCCC1)N(Cc1ccccc1OC)C2=O (configuration not stated),i
Cc1cc2c(cc3n2CC(C(=O)NC2CCCCC2)(c2ccccc2)N(Cc2ccccc2)C3=O)o1 (configuration not stated),i
SMILES,Methyltransferases
CC(C)NC(=O)c1ccc2c(=O)n(Cc3ccccc3)c3nn(CC(=O)c4ccccc4)c(=O)n3c2c1,i
CCC(C)NC(=O)c1ccc2c(=O)n(CCC(C)C)c3nn(Cc4ccc(Cl)cc4)c(=O)n3c2c1 (configuration not stated),i
Cn1cc(CN2CCCCCNC(=O)[C@@H]3CCC[C@@H]32)c2ccccc21,i
CC12CC(O)C(O)C=C1c1cc(O)cc(O)c1C(=O)O2 (configuration not stated),i
CCN1C(=O)c2cc(C(=O)NCc3ccccc3Cl)nn2CC1(C)C(=O)NC1CCCC1 (configuration not stated),i
Cc1ccc(CN2C(=O)c3cc4occc4n3CC2(C)C(=O)NC2CCCCCC2)cc1 (configuration not stated),i
CSc1ccc(CCN2C(=O)c3cc(-c4ccccc4)nn3CC2(C)C(=O)NCc2ccccc2)cc1 (configuration not stated),i
COc1cccc(CCC(=O)N2CCC3(CC2)N=C(c2ccccc2)NO3)c1,i

# From PubChem
